This note sets out measurements from PubChem BioAssay (NCI).

Among the test systems are DU-145 prostate; K-562 leukemia; MALME-3M melanoma; MDA-MB-231 breast; RXF 393 renal; SF-268 CNS; SF-295 CNS; SF-539 CNS; UACC-257 melanoma; M14 melanoma; HCT-15 colon; HT29 colon; SNB-75 CNS; SNB-19 CNS; U251 CNS; PC-3 prostate; SK-MEL-5 melanoma; UACC-62 melanoma; LOX IMVI melanoma; SK-MEL-28 melanoma.
Assay in all cases: NCI-60 one-dose screen, 48 h (100 = growth as untreated, 0 = no growth, -100 = all killed)
What all share (conditions): 10 µM

The structures appear in SMILES notation. About 83,000 compounds went through this panel and 20% of them were active in at least one assay; those are over-represented in the sample as a whole.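 In brief: 96-well plates, 48 h treatment, single concentration, percent growth endpoint.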 A number with no mark means an inactive call. Calls of active or inactive are those of the source. How the source made its calls: active means growth percent below 10; inactive means the rest.

Regarding `Nc1ccc(CC[C@H]2CCC/C=C/[C@@H]3C[C@H](O)C[C@H]3[C@H](O)/C=C/C(=O)O2)cc1`, the growth was 16.2% in the experiment with DU-145 prostate; 11.4% in the experiment with K-562 leukemia; -14% (active) in the experiment with MALME-3M melanoma; -80.5% (active) in the experiment on MDA-MB-231 breast; -36.3% (active) in the experiment on RXF 393 renal; 10.2% in the experiment on SF-268 CNS. Further, the growth in the experiment on SF-295 CNS is 13%; with SF-539 CNS, 25.3%; in the experiment with UACC-257 melanoma, 4.74% (active); with M14 melanoma it was 3.35% (active); with HCT-15 colon, 6.58% (active); in the experiment on HT29 colon it was -39.8% (active). Moreover, the growth in the experiment on SNB-75 CNS was 32.3%; with SNB-19 CNS it was 29.5%; in the experiment with U251 CNS, 15.8%; in the experiment on PC-3 prostate, 12.9%; in the experiment on SK-MEL-5 melanoma, -84.9% (active); in the experiment with UACC-62 melanoma, 11.7%. In addition, the figures for the growth in the experiment on LOX IMVI melanoma and in the experiment on SK-MEL-28 melanoma were -74.4% (active) and 5.16% (active), respectively.
On to `CC(C)(C)OC(=O)CN1CCc2c(sc3ncnc(N/N=C/c4ccccc4Br)c23)C1`, for which the growth is 94.6% with DU-145 prostate; 16.6% in the experiment on K-562 leukemia; 93.2% with MALME-3M melanoma; 65.5% with MDA-MB-231 breast; 70.3% in the experiment with RXF 393 renal; 76.9% in the experiment on SF-268 CNS. Further, the growth in the experiment with SF-295 CNS is 99.2%; in the experiment with SF-539 CNS it was 84.1%; in the experiment with UACC-257 melanoma, 92.7%; in the experiment on M14 melanoma it was 73.4%; in the experiment with HCT-15 colon, 37%; with HT29 colon it was 81.6%. Also, the growth in the experiment with SNB-75 CNS was 52.6%; in the experiment with SNB-19 CNS, 81.2%; with U251 CNS, 77.9%; with PC-3 prostate it was 47.9%; with SK-MEL-5 melanoma, 55.1%; with UACC-62 melanoma, 39.5%. Further, the growth was 53.7% with LOX IMVI melanoma and 90.9% with SK-MEL-28 melanoma.
Turning to `O=C(N/N=C/c1cc([N+](=O)[O-])ccc1O)c1cccc2ccccc12`, the growth with DU-145 prostate is 45.2%; with K-562 leukemia it was 30.3%; with MALME-3M melanoma, 53.7%; in the experiment with MDA-MB-231 breast, 40.9%; in the experiment with RXF 393 renal, 46.5%; with SF-268 CNS, 39.8%. Also, the growth with SF-295 CNS was 26.4%; in the experiment on SF-539 CNS, 22.9%; with UACC-257 melanoma, 23.5%; with M14 melanoma, 34.5%; in the experiment with HCT-15 colon it was 22.5%; in the experiment with HT29 colon, 65.9%. Also, the growth with SNB-75 CNS is 55%; with SNB-19 CNS it was 53%; in the experiment on U251 CNS, 29.8%; in the experiment with PC-3 prostate, 41.4%; with SK-MEL-5 melanoma it was 39.1%; in the experiment on UACC-62 melanoma it was 9.83% (active). For the same compound, the growth with LOX IMVI melanoma was 9.69% (active); with SK-MEL-28 melanoma, 50%.
On to `Cc1cc(CCNC=O)c(C)c2c1sc1ccccc12`, for which the growth with DU-145 prostate is 112%; in the experiment on K-562 leukemia, 97.2%; in the experiment with MALME-3M melanoma, 105%; in the experiment with MDA-MB-231 breast, 79.9%; in the experiment with RXF 393 renal it was 80%; in the experiment with SF-268 CNS it was 92.5%. For the same compound, the growth in the experiment with SF-295 CNS is 94.8%; in the experiment on SF-539 CNS, 87.2%; in the experiment on UACC-257 melanoma it was 90.1%; in the experiment on M14 melanoma, 118%; in the experiment with HCT-15 colon, 90.2%; in the experiment with HT29 colon, 97.1%. The growth in the experiment with SNB-75 CNS was 81.9%; in the experiment on SNB-19 CNS, 85.1%; in the experiment on U251 CNS, 92%; with PC-3 prostate it was 84.7%; with SK-MEL-5 melanoma, 78.8%; in the experiment with UACC-62 melanoma it was 79.1%. In addition, the growth in the experiment with LOX IMVI melanoma is 98.4%; in the experiment on SK-MEL-28 melanoma, 89.9%.
Regarding `CCCCCCCCCCOC(c1ccccc1)c1ccccc1`, the growth is 105% with DU-145 prostate; 85.6% in the experiment with K-562 leukemia; 95.7% in the experiment with MALME-3M melanoma; 88.4% in the experiment with MDA-MB-231 breast; 94.2% in the experiment with RXF 393 renal; 94.2% in the experiment with SF-268 CNS. Besides, the growth in the experiment on SF-295 CNS was 89.6%; in the experiment on SF-539 CNS it was 102%; with UACC-257 melanoma it was 102%; with M14 melanoma, 90.9%; in the experiment on HCT-15 colon, 81.1%; in the experiment with HT29 colon it was 66.7%. Also, the growth with SNB-75 CNS is 95.1%; in the experiment on SNB-19 CNS it was 96%; in the experiment with U251 CNS, 94.2%; with PC-3 prostate, 83.5%; in the experiment with SK-MEL-5 melanoma, 104%; in the experiment with UACC-62 melanoma, 81.5%. Also, the growth was 79.6% in the experiment on LOX IMVI melanoma and 96.2% in the experiment with SK-MEL-28 melanoma.
Consider `CCN(CC)CCOc1cccc2c1C(=O)c1ccccc1C2=O`, for which the growth is 100% with DU-145 prostate; 93.8% with K-562 leukemia; 115% in the experiment on MALME-3M melanoma; 85.7% in the experiment on MDA-MB-231 breast; 79.9% with RXF 393 renal; 94.2% in the experiment with SF-268 CNS. Moreover, the growth in the experiment with SF-295 CNS is 96.8%; in the experiment on SF-539 CNS it was 99.7%; in the experiment on UACC-257 melanoma, 94.4%; with M14 melanoma it was 94.4%; in the experiment with HCT-15 colon it was 94.6%; with HT29 colon, 80.6%. For the same compound, the growth in the experiment on SNB-75 CNS is 86.4%; in the experiment with SNB-19 CNS, 92.1%; with U251 CNS, 93.4%; in the experiment on PC-3 prostate, 83.5%; with SK-MEL-5 melanoma it was 93.7%; in the experiment on UACC-62 melanoma it was 95.2%. For the same compound, the values for the growth in the experiment with LOX IMVI melanoma and with SK-MEL-28 melanoma were 84.1% and 111%, respectively.
Take `CC(=O)[C@H]1CC[C@]2(C)[C@@H]1CC[C@@H]1[C@@]3(C)CC(CCC#N)(CCC#N)C(=O)C(C)(C)[C@@H]3CC[C@]12C`: the growth with DU-145 prostate is 108%; with K-562 leukemia, 110%; with MALME-3M melanoma, 105%; with MDA-MB-231 breast, 105%; in the experiment on RXF 393 renal it was 90.6%; in the experiment on SF-268 CNS, 98.9%. Besides, the growth was 98.2% with SF-295 CNS; 101% in the experiment on SF-539 CNS; 107% in the experiment on UACC-257 melanoma; 95.9% with M14 melanoma; 100% in the experiment with HCT-15 colon; 98.8% with HT29 colon. Besides, the growth was 84.5% in the experiment with SNB-75 CNS; 93.7% in the experiment with SNB-19 CNS; 102% in the experiment with U251 CNS; 93.8% in the experiment with PC-3 prostate; 86.6% with SK-MEL-5 melanoma; 82.4% with UACC-62 melanoma. The growth with LOX IMVI melanoma was 94.1%; in the experiment with SK-MEL-28 melanoma, 93.9%.
With `CCCN1CN2C(=O)N3CN(CCC)CN4C(=S)N(C1)C2C34` (stereo not given), the growth in the experiment with DU-145 prostate was 101%; with K-562 leukemia, 105%; with MALME-3M melanoma, 112%; in the experiment on MDA-MB-231 breast it was 98.6%; with RXF 393 renal, 132%; in the experiment with SF-268 CNS, 97.3%. The growth in the experiment on SF-295 CNS was 94.2%; in the experiment with SF-539 CNS it was 95.3%; with UACC-257 melanoma, 92.9%; in the experiment on M14 melanoma, 94.5%; in the experiment on HCT-15 colon, 98.2%; with HT29 colon, 99.5%. Also, the growth with SNB-75 CNS was 81%; in the experiment with SNB-19 CNS, 101%; with U251 CNS it was 97.3%; in the experiment with PC-3 prostate, 91.5%; in the experiment on SK-MEL-5 melanoma, 107%; in the experiment with UACC-62 melanoma it was 98%. Besides, the figures for the growth in the experiment on LOX IMVI melanoma and in the experiment with SK-MEL-28 melanoma were 103% and 93.4%, respectively.
